# Source: PubChem
# tim23-1 inh = growth inhibitors of tim23-1 mutant yeast | S. cerevisiae tim23-1 growth, BacTiter-Glo luminescence, 24 h | inhibition, % at 20 µM | 330,000 compounds, 1.3% hits;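 active means growth inhibition of the mutant yeast at or above 50%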;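 further: temperature-sensitive mutant grown at 25 °C; plate controls were DMSO-treated mutant yeast for no effect and medium wells lacking yeast for full effect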
# TIM10 inh = growth inhibitors of TIM10 yeast strain; AID 463195; 330,000 compounds, 1.4% hits; inhibition, % at 10 µM; S. cerevisiae TIM10 strain growth, BacTiter-Glo luminescence, 24 h;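 active means inhibition of 40% or more at the single tested concentration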;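 further: wild-type TIM10 isogenic control strain grown at permissive 25 °C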
# NLRP3 yeast inh = NALP3 inhibition in yeast. AID 2825. inhibition, % at 10 µM. Yeast reconstituted NLRP3/ASC/caspase-1, beta-gal luminescence, 24 h. 330,000 compounds, 0.39% hits;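 active means inhibition of 50% or more; inactive means inhibition below 50%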;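 further: plate controls were induced DMSO wells for no effect and uninduced yeast grown without galactose for full effect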
# PfHsp90 set2 = inhibits growth of yeast expressing Plasmodium falciparum Hsp90 | S. cerevisiae expressing PfHsp90, BacTiter-Glo ATP, 48 h; yeast lacking PDR1 and PDR3 efflux regulators | inhibition, % at 9.4 µM | 310,000 compounds, 0.32% hits;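 active means every replicate shows inhibition above about 80%, whatever the replicate mean, limit read from the data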;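 further: 0% = DMSO neutral controls and 100% = 20 µM radicicol positive controls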
# tim10-1 inh = tim10-1 yeast growth inhibition | S. cerevisiae tim10-1 ts strain growth, BacTiter-Glo, 24 h | inhibition, % at 20 µM | 330,000 compounds, 2.2% hits;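 active means inhibition of at least 40%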;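 further: mutant grown at 25 °C; 0% = DMSO wells with yeast and 100% = wells holding no yeast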
# tim10 confirm = confirmation of TIM10 yeast growth inhibitors | shares compounds with TIM10 inh | S. cerevisiae tim10 strain growth, BacTiter-Glo luminescence, 24 h | inhibition, % at 10 µM | 4,600 compounds, 63% hits;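 active means inhibition of yeast growth at or above a set limit in either of two replicates at 10 µM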;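 further: this counterscreen used the strain with wild-type TIM10; 0% = yeast with DMSO and 100% = medium wells lacking yeast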
# * marks the source's active call; other numbers are inactive results; x = not tested or not shown. This is a sample that favours compounds with a hit; in the whole collection about 3.7% have one here.
SMILES,tim23-1 inh,TIM10 inh,NLRP3 yeast inh,PfHsp90 set2,tim10-1 inh,tim10 confirm
C=CCN(C(=O)CSc1nc2c(sc3ccccc32)c(=O)n1CCN(CC)CC)c1ccccc1,26.0,51.3*,18.8,-17.6,39.4,19.6
CCSc1nc(N)nc(-c2cccs2)c1C#N,25.6,-3.2,-28.2,-36.1,39.5,x
NNc1nc(Nc2ccc([N+](=O)[O-])cc2)nc(N2CCCCCC2)n1,42.0,97.3*,24.1,-9.7,32.8,25.5
COc1ccc(-c2csc(NC(=O)CSCC(=O)Nc3cc(C)on3)n2)cc1,6.8,7.9,12.2,-3.0,0.9,x
CC(C)CCOP(=O)(c1ccc(N(C)C)cc1)C(O)c1ccc(C(C)C)cc1 (stereo not drawn),24.0,40.0,-83.9,-44.7,30.1,36.3*
Cc1nc2ccc(-c3nc4ccccc4o3)cc2[nH]1,47.9,46.7*,38.0,5.4,-0.9,33.6*
Fc1ccc(Cc2nnc(-c3cccs3)o2)cc1,3.9,4.6,5.8,7.3,1.6,x
CC1CCN(C(=O)CSc2nc(C3CC3)nc3ccccc23)CC1,34.5,-15.3,-8.3,1.3,-13.6,x
O=S(=O)(c1ccc(-c2csc(-c3cccnc3)n2)cc1)N1CCCCC1,20.7,48.2*,-69.1,x,37.1,27.9
COc1ccc(NC(=O)C(OC(=O)Cn2cnc3c2c(=O)n(C)c(=O)n3C)c2ccccc2)cc1Cl (stereo not drawn),x,x,x,-16.3,x,x
O=C(c1cn(-c2ccccc2)nc1-c1ccc(Br)cc1)N1CCOCC1,45.4,49.7*,12.4,19.1,37.4,-9.6
Cc1c(C)c(C)c2[nH]c(-c3ccc4c(c3)OCO4)nc2c1C,46.2,81.7*,32.7,18.7,25.8,87.2*
CCn1c(=O)c(C(=O)CN(C)CC(=O)Nc2cccc(F)c2)c(N)n(Cc2ccccc2)c1=O,11.0,5.3,10.2,-2.5,12.8,x
CCOC(=O)Nc1cccc(OCC(=O)Nc2ccccc2OC)c1,45.5,41.7*,15.5,-15.0,33.8,15.2
O=C(NC(=S)NNC(=O)c1ccccc1O)c1cccc([N+](=O)[O-])c1,20.2,41.9*,17.3,10.8,-18.0,55.8*
Cc1c(C(=O)NCc2cccnc2)oc2ccc(S(=O)(=O)N3CCCCCC3)cc12,25.9,42.5*,-1.7,x,20.5,20.6
FC(F)Oc1ccc(NC(=S)NC23CC4CC(CC(C4)C2)C3)cc1,44.1,52.3*,20.9,-2.3,17.4,34.8*
CCN(C[C@H]1N[C@@](C)(C(=O)OC)[C@H]2C(=O)N(C)C(=O)[C@@H]12)C(=O)C1CCCCC1,-7.3,7.5,6.3,13.1,-14.7,x
CCN(CC)C(=O)c1ccc(Oc2ccc([N+](=O)[O-])cc2Cl)cc1,20.5,18.5,15.9,-38.8,38.4,x
Cc1cc(/C=N\NC(=O)CC(=O)NC2CCCCC2)c(C)n1-c1cccc(Cl)c1Cl,26.5,8.4,20.6,-21.7,10.3,x
c1ccc(-c2nnc3sc(CN4CCc5ccccc54)cn23)cc1,46.9,42.4*,12.1,8.7,12.5,21.8
Cc1ccc(/C=C2/NC(=O)N(Cc3ccccc3F)C2=O)s1,-19.0,0.3,-1.0,14.1,12.9,x
C=CCn1c(Cc2ccccc2)n[nH]c1=S,2.2,13.9,1.3,-98.8,12.5,x
O=S1(=O)C=C(Oc2ccc3ccccc3c2)c2ccccc21,38.4,41.9*,25.0,22.6,27.6,41.9*
Cc1ccsc1CN(C)C(=O)CN1C(=O)NC2(CCCc3ccccc32)C1=O (stereo not drawn),-6.5,95.6*,9.2,-7.5,11.0,-2.3
SMILES,tim23-1 inh,TIM10 inh,NLRP3 yeast inh,PfHsp90 set2,tim10-1 inh,tim10 confirm
CCOC(=O)c1ccc(NS(=O)(=O)c2ccc3c(c2)NC(=O)CCS3)cc1,2.1,-4.6,9.9,-104.6,9.9,x
O=C(COc1c(Cl)cccc1Cl)Nc1ccccc1N1CCCC1,33.5,6.2,27.8,-10.5,10.8,x
CC(=O)NNC(=S)NC(=O)c1ccccc1,-39.6,6.9,22.7,-30.5,-13.1,x
CN1C(=O)Cc2cc(S(=O)(=O)N3CCN(c4ccccc4F)CC3)ccc21,11.3,12.2,4.7,-7.2,13.5,x
COC(=O)c1cc(NC(=O)c2cccc(F)c2)cc(C(=O)OC)c1,33.5,47.9*,10.1,10.5,1.7,31.1*
CC(C)Sc1ncnc2[nH]ncc12,x,x,x,1.6,x,x
OCC[C@H]1C[C@H](O)[C@@H](O)[C@@]2(CCCCO2)O1,13.1,6.5,8.2,18.9,0.4,x
CCOC(=O)c1c(C)oc2c1cc(O)c1ccccc12,-2.5,-8.6,3.1,-10.7,-0.4,x
CCCCn1cnc2c(oc3nc4c(cc32)CCCC4)c1=O,23.2,17.7,7.2,18.1,-20.5,x
CN(Cc1ccccc1)S(=O)(=O)c1csc(C(N)=O)c1,-3.6,-3.8,-5.7,25.5,-24.6,x
Cc1ccc(S(=O)(=O)NCCSc2nnnn2-c2ccccc2)cc1,32.0,-11.8,16.5,-12.7,23.7,x
Cc1nn(-c2ccc(F)cc2F)c(=O)c2noc(C)c12,6.3,-13.9,20.8,15.7,-14.2,x
CSc1cccc(NC(=O)/C=C/c2ccccc2)c1,43.7,40.0,45.3,12.1,29.7,16.4
O=C(Nc1cccc2ccccc12)c1cn(-c2ccccc2)nc1-c1cccs1,15.3,30.7,15.3,-0.9,28.0,x
O=C1c2ccccc2C(=O)N1SC1CCCCC1,10.0,65.2*,-14.5,105.8*,32.9,83.3*
COc1ccccc1NC(=O)CN1CCN(C(=O)C2CCCO2)CC1 (stereo not drawn),-1.8,-2.8,12.5,3.0,2.8,x
COc1ccccc1C(=O)NCCC(=O)NNC(=O)c1ccccc1O,7.9,96.5*,-0.5,1.2,-2.8,-7.7
COc1cc(C(=O)Oc2c(CN3CCOCC3)cc(Cl)c3cccnc23)cc(OC)c1OC,24.0,16.4,36.1,1.3,28.7,x
Cc1cc(C)c(-n2c(C)cc(/C=C3/NC(=O)NC3=O)c2C)c(C)c1,22.7,52.1*,7.6,x,37.9,-13.1
O=C1c2ccccc2NC(c2ccc(-c3ccc(F)cc3)o2)N1O (stereo not drawn),18.6,-4.0,8.7,-10.7,4.7,x
O=C(COC(=O)c1cc(=O)c2ccccc2o1)Nc1ccccc1F,2.4,7.5,2.2,-7.6,-2.9,x
O=C(CCl)c1ccc2c(c1)CCN2C(=O)C1CC1,-7.1,60.5*,-36.3,x,8.6,73.7*
CC(C)CN1C(=O)/C(=C/c2ccco2)NC1=S,17.7,22.4,9.2,-31.2,22.1,x
COc1cc2c(cc1NC(=O)CN(C)Cc1nc3ccccc3c(=O)[nH]1)oc1ccccc12,26.5,41.7*,18.4,x,26.7,-24.8
